The target in assay [1] is Thioredoxin reductase 1, cytoplasmic (Rattus norvegicus) (UniProt O89049). The assay can be described thus: qHTS Assay for Substrates of Mammalian Selenoprotein Thioredoxin Reductase 1 (TrxR1) (AID 488772).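 Note: NADPH fluorescence in the first read after selenite addition and not the 8 min delta; series mostly up to about 57 µM; 0% is about no effect; a drop in NADPH fluorescence below the no-compound background marks a TrxR1 substrate.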 In outline:
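Quantitative HTS in Tris-HCl buffer at pH 7.5 with EDTA and Tween-20, using rat TrxR1, 400 uM NADPH and 400 uM selenite (final). A fall in initial NADPH fluorescence relative to background marked substrate behaviour.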

Assay [2] has the same target. The assay can be described thus: qHTS Assay for Inhibitors of Mammalian Selenoprotein Thioredoxin Reductase 1 (TrxR1) (AID 488773). Note: nearly all actives have a fitted effect of over 40% in size. Note: potency is the fitted concentration of half-maximal effect. To be noted: Potency: inhibition. The method in brief:
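Steps: enzyme (90 nM) plus NADPH (400 uM final), 5 min at ~22 deg C; compound added, 15 min; selenite (400 uM final) added; fluorescence followed for 8 min. Concentration-response curves derived from the normalized delta values.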

In assay [3] the target is Flap endonuclease 1 (Homo sapiens) (UniProt P39748). Put plainly: qHTS Validation Assay for the Inhibitors of Human Flap endonuclease 1 (FEN1) (AID 488816). Note: % is set by controls: 0 for no effect and ±100 for the full control effect. In outline: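 Readings taken at 0 and 15 min after starting the reaction with 50 nM (final) substrate supplied the signal. Compounds had first sat with 10 nM FEN1 reagent for 15 min at room temperature. Values come from Hill-equation concentration-response fits.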

For assay [4], the target named is Methanococcus maripaludis chaperonin (MmCpn) (UniProt Q6LX38). The assay can be described thus: High-Throughput Screening for Modulators of Cytosolic Chaperonin Activity: MmCpn Primary Screen (AID 488978).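 Note: 50 nM MmCpn enzyme hydrolysing 30 µM ATP at 37 °C; 0% is about no effect.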 The method in brief:
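ATPase activity of 50 nM MmCpn was assayed with 30 uM ATP, 10 minutes at 37C, after a 5 min compound preincubation at room temperature. ADP production was read as HTRF emission at 590 and 665 nm.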

Assay [5] addresses Transient receptor potential cation channel subfamily V member 1 (Homo sapiens) (UniProt Q8NER1). The assay can be described thus: HTS Assay for Compounds that Act as Enhancers of the Vanilloid Receptor 1 (AID 488979). Note: 0% is about no effect. The method in brief:
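Calcium influx kinetics via Fluo-8 (480/520 nm) in TRPV1-expressing cells, 2000/well cultured overnight at 35.5C. Compound-alone read 3 min (agonist phase), followed by EC20 capsaicin challenge for 2 min (enhancer phase).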

The target of assay [6] is Thyrotropin receptor (Homo sapiens) (UniProt P16473). Put plainly: qHTS Assay for Antagonists of the Thyroid Stimulating Hormone Receptor (AID 488980). Note: series mostly up to about 58 µM; 0% is about no effect. In outline:
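Inhibition of cAMP raised by EC80 TSH (4 nM final) was read by HTRF, with lysate cAMP competing against cAMP-d2 for cryptate antibody after 30 min at room temperature. The cells were transfected HEK293 held in phosphodiesterase inhibitor RO 20-1724 at 70 uM.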

Assay [7] deals with D(1A) dopamine receptor (Homo sapiens) (UniProt P21728). The assay can be described thus: HTS Assay for Allosteric Agonists of the Human D1 Dopamine Receptor: Primary Screen for Potentiators (AID 488982). Note: 0% is about no effect. The method in brief: (§1)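 Calcium flux in an inducible, force-coupled HEK293 Trex D1 line (overnight at 30 C): agonist mode is the 180 s kinetic read after compound; potentiator mode is the following 180 s read after dopamine at EC20.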

For assay [8] the target is unchanged. Put plainly: HTS Assay for Allosteric Agonists of the Human D1 Dopamine Receptor: Primary Screen for Antagonists (AID 488983).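 Note: calcium flux response to an EC80 dopamine challenge measured with no-wash dye; nearly all actives have a fitted effect of over 65% in size.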 Note: potency is the fitted concentration of half-maximal effect. In outline: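 Tetracycline-induced HEK293 T-REx cells expressing force-coupled D1 were plated overnight at 30 C, dye-loaded for calcium, and read kinetically. Compounds were pinned in, then an EC80 dopamine challenge followed after 180 s to reveal antagonism.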

A short description of assay [9]: Validation screen for small molecules that induce genotoxicity in human embryonic kidney (HEK293T) cells expressing luciferase-tagged ELG1 (AID 493106). Note: potency is the fitted concentration of half-maximal effect. The method in brief: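 HEK293T cells expressing luciferase-tagged ELG1 were exposed to compound or DMSO vehicle for 16 hr at 37 °C, 5% CO2. Genotoxic stress raises ELG1 levels, so increased luciferase signal after ONE-Glo addition and 30 min at room temperature marks hits.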

In assay [10] the target is Thyrotropin-releasing hormone receptor (Homo sapiens) (UniProt P34981). The assay can be described thus: qHTS for Small Molecule Agonists and Allosteric Enhancers of Human TRH Receptor: Validation Screen for Agonists (AID 493127;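 active = calcium activation more than 3 SD above the typical response in the agonist read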;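 note: intracellular calcium rise by fluo-8 fluorescence before TRH EC20 addition; 0% is about no effect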). To be noted: TRH receptor agonist cell assay; at 2 µM; stronger effect = higher value. The method in brief:
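TRHR-expressing cells were plated overnight in serum-containing medium, then loaded with fluo-8 calcium dye at room temperature for 30 min–1.5 h. After a 10 s baseline, compound was pin-transferred and calcium fluorescence (ex 480/em 530) read kinetically for agonist response.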

Assay [11] is described as follows: Nrf2 qHTS screen for inhibitors: Validation (AID 493153; active = well fitted inhibition curve with a large enough effect in the main read-out, with a control signal flat, not every such curve was filed as active). To be noted: Potency: luciferase luminescence; viability change: measured here: cytotoxicity max response. In outline:
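A549 cells carrying an ARE-driven firefly luciferase reporter, in 5% FBS OPTI-MEM, were treated with compounds in concentration-response for 18-24 h at 37°C. Viability was read by CellTiter-Fluor fluorescence, then Nrf2 activity by luciferase luminescence.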

The nature of assay [12]: qHTS for Inhibitors of Cell Surface uPA Generation: Validation Assay (AID 493164).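 Note: RAW 264.7 macrophage cells exposed to compound for 18 h; 0% is about no effect.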 The method in brief:
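RAW 264.7, 4000 cells/well, o/n plating; cpd 7-pt 1:5 dilution 2.45 nM–38.3 uM final; 18 h, 37 C/5% CO2; ATP-Lite, 5 s luminescence exposure.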

Assay [13] addresses Galactokinase (Homo sapiens) (UniProt P51570). Put plainly: qHTS Validation Assay for Inhibitors of Human Galactokinase (GALK) (AID 493189). Note: 0% is about no effect. In outline: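 Inhibition was measured as remaining ATP, detected by luciferase luminescence after a 1 h room-temperature reaction. Final conditions: 5 nM GALK, 100 uM galactose, 35 uM ATP, pH 8.0 HEPES buffer.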
Assay [14] concerns the target D(1A) dopamine receptor (Homo sapiens) (UniProt P21728). Put plainly: HTS Assay for Allosteric Agonists of the Human D1 Dopamine Receptor: Primary Screen for Agonists (AID 488981). For activation: 0% is about no effect. Note: potency is the fitted concentration of half-maximal effect. In outline:
as §1

In assay [15] the target is ATPase family AAA domain-containing protein 5 (Homo sapiens) (UniProt Q96QE3). The assay can be described thus: Validation screen for small molecules that inhibit ELG1-dependent DNA repair in human embryonic kidney (HEK293T) cells expressing luciferase-tagged ELG1 (AID 493107).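 Note: cells co-treated with the DNA-damaging agent 5-fluorouridine alongside compound; series mostly up to about 46 µM; % is set by controls: 0 for no effect and ±100 for the full control effect; inhibitors lower the ELG1-luciferase luminescence signal; nearly all actives have a fitted effect of over 70% in size.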 In outline:
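HEK293T cells expressing luciferase-tagged ELG1 were co-treated with 5-fluorouridine and compound or DMSO for 16 hr at 37 °C, 5% CO2. Luciferase activity was then read with ONE-Glo after 30 min at room temperature; suppressed signal indicates blocked ELG1 function.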

Assay [16] can be described thus: Validation screen for small molecules that induce DNA re-replication in SW480 colon adenocarcinoma cells (AID 504364). Note: 0% is about no effect. In outline: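 SW480 cells seeded at 250 per well were exposed to compound or DMSO for 48 hr at 37 C, 5% CO2, then stained with Hoechst for 40 min. DNA content per nucleus was imaged (405 nm ex, 500-530 nm em).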
Assay [17] deals with M-phase phosphoprotein 8 (Homo sapiens) (UniProt Q99549). Put plainly: qHTS Validation Assay for Inhibitors for MPP8 Chromodomain Interactions with Methylated Histone Tails (AID 488949).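 Note: AlphaScreen signal from MPP8 chromodomain bound to biotinylated H3K9me3 peptide; top concentration of the series differs between compounds; % is set by controls: 0 for no effect and ±100 for the full control effect; nearly all actives have a fitted effect of over 55% in size.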 In outline: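 AlphaScreen proximity signal from streptavidin donor and Ni-chelate acceptor beads (10 ug/mL each) reported binding of MPP8 to trimethyl-K9 H3(1-18) peptide, both at 50 nM. The complex formed 30 min before a 30 min compound exposure at room temperature, in PBS pH 7.4.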

The target of assay [18] is Chromobox protein homolog 1 (Homo sapiens) (UniProt P83916). The assay can be described thus: qHTS Validation Assay for Inhibitors of HP1-beta Chromodomain Interactions with Methylated Histone Tails (AID 488953). Note: nearly all actives have a fitted effect of over 50% in size. Note: potency is the fitted concentration of half-maximal effect. The method in brief: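 HP1-beta (50 nM) was preincubated 30 min at room temperature with biotinylated H3(1-18)K9me3 peptide (50 nM) in PBS pH 7.4, 0.01% Tween-20, then with compounds 30 min. AlphaScreen signal was read after streptavidin donor/nickel chelate acceptor beads (10 ug/mL final).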

For assay [19], the target named is ATP-dependent 6-phosphofructokinase (Trypanosoma brucei brucei) (UniProt O15648). The assay can be described thus: qHTS Assay to Find Inhibitors of T. brucei phosphofructokinase: hit validation (AID 492961).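 Note: luminescence reports ADP formed as PFK phosphorylates fructose-6-phosphate with ATP; series mostly up to about 51 µM; % is set by controls: 0 for no effect and ±100 for the full control effect.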 In outline: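 In this biochemical qHTS validation, titrated compounds were tested against 1.25 nM PFK with 0.1 mM ATP and 0.5 mM F6P. Percent activity came from controls lacking or containing enzyme.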

Each structure is given as a SMILES string. Inconclusive results are not listed. Calls of active or inactive are those of the source. Unless noted, calls come from the whole dose curve; as a rule, active = well fitted curve in the direction sought with a large enough effect; inconclusive = small, poorly fitted or top-dose-only effect, or another doubt; inactive = no such curve, though single readings can be large; an effect the other way counts as inactive or inconclusive.

Chain of Galactokinase (Homo sapiens) (P51570 whole entry, looked up): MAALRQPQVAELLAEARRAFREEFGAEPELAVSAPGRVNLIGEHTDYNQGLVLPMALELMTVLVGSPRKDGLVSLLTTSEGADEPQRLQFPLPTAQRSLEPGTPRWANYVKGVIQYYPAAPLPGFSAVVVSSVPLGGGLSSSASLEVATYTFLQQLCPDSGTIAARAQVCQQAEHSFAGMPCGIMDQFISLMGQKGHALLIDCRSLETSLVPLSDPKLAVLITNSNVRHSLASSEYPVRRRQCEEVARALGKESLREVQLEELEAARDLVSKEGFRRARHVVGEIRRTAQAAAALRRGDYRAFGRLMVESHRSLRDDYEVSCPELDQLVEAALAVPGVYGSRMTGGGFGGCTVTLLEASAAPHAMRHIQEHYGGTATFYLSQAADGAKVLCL
Chain of Thyrotropin-releasing hormone receptor (Homo sapiens) (P34981 whole entry, looked up): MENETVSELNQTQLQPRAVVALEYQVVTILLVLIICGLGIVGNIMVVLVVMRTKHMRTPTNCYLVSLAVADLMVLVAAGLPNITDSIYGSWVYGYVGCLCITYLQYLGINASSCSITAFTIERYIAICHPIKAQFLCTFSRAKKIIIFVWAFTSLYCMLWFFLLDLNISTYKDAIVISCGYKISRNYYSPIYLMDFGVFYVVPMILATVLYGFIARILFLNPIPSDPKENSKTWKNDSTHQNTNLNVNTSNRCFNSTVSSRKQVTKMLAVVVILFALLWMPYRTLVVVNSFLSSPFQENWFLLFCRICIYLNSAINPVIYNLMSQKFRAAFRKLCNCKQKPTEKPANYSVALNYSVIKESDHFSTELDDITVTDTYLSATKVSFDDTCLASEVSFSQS
Chain of Thyrotropin receptor (Homo sapiens) (P16473 whole entry, looked up): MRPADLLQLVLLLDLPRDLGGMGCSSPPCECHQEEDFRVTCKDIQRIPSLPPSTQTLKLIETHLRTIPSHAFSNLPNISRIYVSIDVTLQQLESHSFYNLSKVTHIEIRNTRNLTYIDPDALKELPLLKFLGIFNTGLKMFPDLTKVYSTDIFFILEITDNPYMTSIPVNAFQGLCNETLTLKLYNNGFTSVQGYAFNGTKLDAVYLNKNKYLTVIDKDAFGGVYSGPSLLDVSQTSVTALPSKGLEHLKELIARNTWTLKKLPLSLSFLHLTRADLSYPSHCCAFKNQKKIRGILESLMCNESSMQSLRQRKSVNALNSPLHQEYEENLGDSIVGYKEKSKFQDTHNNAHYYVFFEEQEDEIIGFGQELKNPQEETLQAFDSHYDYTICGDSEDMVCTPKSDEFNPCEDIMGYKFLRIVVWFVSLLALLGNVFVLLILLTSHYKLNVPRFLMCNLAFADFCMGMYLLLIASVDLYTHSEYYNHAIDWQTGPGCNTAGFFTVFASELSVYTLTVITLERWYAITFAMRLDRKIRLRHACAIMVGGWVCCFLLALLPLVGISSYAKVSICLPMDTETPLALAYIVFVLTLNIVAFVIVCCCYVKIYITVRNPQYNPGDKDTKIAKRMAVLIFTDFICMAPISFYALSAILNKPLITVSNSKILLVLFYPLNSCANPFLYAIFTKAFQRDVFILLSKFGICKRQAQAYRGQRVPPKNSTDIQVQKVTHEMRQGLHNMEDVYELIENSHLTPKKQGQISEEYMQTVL
Chain of Methanococcus maripaludis chaperonin (MmCpn) (Q6LX38 1-543): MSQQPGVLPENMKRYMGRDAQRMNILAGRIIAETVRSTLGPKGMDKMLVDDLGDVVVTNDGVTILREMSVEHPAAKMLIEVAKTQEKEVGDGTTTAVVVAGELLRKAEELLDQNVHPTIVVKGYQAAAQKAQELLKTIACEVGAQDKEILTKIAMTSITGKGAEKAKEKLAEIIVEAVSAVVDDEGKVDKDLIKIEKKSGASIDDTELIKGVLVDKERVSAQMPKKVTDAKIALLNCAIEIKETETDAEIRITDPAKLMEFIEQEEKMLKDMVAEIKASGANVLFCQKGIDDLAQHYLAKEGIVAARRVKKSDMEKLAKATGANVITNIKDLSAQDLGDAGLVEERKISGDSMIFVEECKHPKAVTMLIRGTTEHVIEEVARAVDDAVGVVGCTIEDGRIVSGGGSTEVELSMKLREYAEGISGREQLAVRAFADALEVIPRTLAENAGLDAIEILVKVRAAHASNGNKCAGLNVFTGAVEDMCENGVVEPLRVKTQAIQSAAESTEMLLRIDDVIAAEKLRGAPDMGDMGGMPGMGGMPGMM
Chain of Thioredoxin reductase 1, cytoplasmic (Rattus norvegicus) (O89049 whole entry, looked up): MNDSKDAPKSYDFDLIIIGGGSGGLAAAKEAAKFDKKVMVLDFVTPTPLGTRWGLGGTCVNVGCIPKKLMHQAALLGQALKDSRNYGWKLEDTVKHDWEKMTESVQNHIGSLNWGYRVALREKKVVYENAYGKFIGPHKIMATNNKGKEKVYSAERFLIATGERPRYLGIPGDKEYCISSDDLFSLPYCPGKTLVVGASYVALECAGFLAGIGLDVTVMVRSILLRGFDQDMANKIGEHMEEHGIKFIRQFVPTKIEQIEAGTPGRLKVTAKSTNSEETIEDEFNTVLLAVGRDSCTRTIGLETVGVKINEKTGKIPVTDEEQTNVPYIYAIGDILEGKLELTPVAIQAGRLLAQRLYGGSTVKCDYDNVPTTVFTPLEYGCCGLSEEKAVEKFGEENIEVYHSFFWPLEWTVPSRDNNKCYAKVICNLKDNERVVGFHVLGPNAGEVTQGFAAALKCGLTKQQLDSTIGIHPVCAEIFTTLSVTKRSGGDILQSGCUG
Chain of M-phase phosphoprotein 8 (Homo sapiens) (Q99549 whole entry, looked up): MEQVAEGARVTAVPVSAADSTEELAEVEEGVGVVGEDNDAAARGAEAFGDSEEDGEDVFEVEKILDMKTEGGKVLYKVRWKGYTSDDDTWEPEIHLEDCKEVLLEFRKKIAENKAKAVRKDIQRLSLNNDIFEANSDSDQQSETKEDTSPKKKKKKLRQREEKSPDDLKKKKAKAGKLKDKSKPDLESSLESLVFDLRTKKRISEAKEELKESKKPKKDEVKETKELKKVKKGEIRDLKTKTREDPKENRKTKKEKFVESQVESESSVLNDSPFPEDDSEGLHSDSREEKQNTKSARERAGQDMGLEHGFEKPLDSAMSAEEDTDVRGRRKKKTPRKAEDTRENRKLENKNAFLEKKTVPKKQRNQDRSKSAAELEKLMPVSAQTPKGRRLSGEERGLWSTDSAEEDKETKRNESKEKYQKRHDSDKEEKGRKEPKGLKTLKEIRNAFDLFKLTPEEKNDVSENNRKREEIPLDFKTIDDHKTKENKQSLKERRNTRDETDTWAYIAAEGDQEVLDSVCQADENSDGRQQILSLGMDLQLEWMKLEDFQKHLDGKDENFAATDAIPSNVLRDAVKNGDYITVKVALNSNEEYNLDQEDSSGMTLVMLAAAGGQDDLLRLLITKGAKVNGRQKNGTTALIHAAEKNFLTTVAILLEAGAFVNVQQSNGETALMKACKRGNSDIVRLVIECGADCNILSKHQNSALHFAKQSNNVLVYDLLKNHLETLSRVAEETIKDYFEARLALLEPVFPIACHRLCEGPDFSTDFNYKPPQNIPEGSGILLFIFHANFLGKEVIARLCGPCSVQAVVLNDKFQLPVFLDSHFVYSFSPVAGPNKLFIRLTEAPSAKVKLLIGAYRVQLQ
Chain of Chromobox protein homolog 1 (Homo sapiens) (P83916 whole entry, looked up): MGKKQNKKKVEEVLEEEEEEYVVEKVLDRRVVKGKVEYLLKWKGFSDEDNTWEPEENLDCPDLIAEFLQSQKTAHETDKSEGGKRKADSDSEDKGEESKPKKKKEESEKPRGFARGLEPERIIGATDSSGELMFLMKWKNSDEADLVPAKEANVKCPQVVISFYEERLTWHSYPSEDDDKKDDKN
Chain of Transient receptor potential cation channel subfamily V member 1 (Homo sapiens) (Q8NER1 whole entry, looked up): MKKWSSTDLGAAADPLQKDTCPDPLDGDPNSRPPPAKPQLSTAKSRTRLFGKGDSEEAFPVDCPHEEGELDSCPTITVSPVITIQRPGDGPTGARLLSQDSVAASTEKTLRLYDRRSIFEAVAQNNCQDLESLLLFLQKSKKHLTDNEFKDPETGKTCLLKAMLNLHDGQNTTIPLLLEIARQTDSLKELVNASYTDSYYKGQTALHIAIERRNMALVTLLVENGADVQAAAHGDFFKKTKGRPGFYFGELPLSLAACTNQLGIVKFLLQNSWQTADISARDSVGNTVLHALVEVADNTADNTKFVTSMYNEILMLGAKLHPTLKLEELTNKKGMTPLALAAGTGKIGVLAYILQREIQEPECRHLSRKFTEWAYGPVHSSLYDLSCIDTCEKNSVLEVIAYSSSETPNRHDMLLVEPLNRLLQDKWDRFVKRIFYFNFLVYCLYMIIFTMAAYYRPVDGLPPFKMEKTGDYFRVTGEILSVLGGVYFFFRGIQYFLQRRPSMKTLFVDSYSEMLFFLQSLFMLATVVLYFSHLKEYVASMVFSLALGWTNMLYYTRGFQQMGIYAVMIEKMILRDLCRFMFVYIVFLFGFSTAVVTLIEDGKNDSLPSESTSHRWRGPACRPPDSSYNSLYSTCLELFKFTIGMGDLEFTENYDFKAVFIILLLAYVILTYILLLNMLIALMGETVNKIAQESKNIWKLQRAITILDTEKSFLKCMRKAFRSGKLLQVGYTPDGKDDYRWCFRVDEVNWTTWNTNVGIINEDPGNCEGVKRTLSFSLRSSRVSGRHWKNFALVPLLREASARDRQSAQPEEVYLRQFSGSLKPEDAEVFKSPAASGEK
Chain of Flap endonuclease 1 (Homo sapiens) (P39748 whole entry, looked up): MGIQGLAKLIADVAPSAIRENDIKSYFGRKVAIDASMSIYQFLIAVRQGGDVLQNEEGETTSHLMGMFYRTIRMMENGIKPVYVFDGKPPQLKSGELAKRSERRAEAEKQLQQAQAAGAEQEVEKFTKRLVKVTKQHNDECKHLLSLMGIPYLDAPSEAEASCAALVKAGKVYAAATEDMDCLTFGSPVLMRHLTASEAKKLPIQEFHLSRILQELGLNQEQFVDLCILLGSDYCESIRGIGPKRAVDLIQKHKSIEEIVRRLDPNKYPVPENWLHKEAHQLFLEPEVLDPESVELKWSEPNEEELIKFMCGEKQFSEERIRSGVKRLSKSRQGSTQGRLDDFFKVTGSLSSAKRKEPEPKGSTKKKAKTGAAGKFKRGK

`O=C(/C=C/c1ccc(O)c(O)c1)OCCc1ccccc1`: the Potency result in [1], in assay [2], in assay [3], in assay [7], in assay [8] and in assay [11] was “inactive” each time. In addition, the Potency result in [13] is “inactive”. In addition, the compound was classed as inactive in [4], in assay [5], in assay [6] and in assay [12]. In addition, in assay [9], the Potency is 20.6 µM (active). In [10], the activation is 0.812% (inactive). In [11], the viability change is -1.73%.
On to `CC(C)NC[C@H](O)COc1cccc2[nH]ccc12`, for which the Potency entry in assay [1], in assay [2], in assay [14], in assay [7], in assay [8] and in assay [9] was “inactive” in each case. The Potency entry in [15], in [11], in [13] and in assay [16] was “inactive” each time. The compound was called inactive in assay [4], in [5], in assay [6] and in assay [12]. Besides, in assay [10], the activation is 1.12% (inactive). Besides, the viability change in assay [11] was -1.79%.
Turning to `O=[N+]([O-])c1ccc2c(c1)S(=O)(=O)C=C2`, the Potency result in [1], in [3], in [17], in assay [14], in [7] and in assay [8] was “inactive” each time. Also, the Potency result in [9] was “inactive”. In addition, the Potency in assay [2] is 2.12 µM (active). Also, the compound was called inactive in assay [4] and in [12].
With `CC(=O)SCC[N+](C)(C)C`, the Potency entry in [1], in [2], in assay [17], in assay [18], in assay [14] and in assay [7] was “inactive” throughout. Moreover, the Potency entry in assay [8], in assay [9], in assay [15], in [11], in assay [13] and in assay [16] was “inactive” throughout. In addition, the result in assay [4], in assay [5] and in assay [6] was inactive. In [10], the activation is 0.875% (inactive). Also, the viability change in assay [11] is -2.78%.
`O=C(c1ccc(OCCCc2cnc[nH]2)cc1)C1CC1`: the Potency result in assay [1], in [2], in assay [3], in assay [17], in assay [7] and in assay [8] was “inactive” in each case. Besides, the Potency result in [11] was “inactive”. The result in assay [4] and in assay [12] was inactive. The viability change in assay [11] was -3.26%.
Turning to `CC(=O)/C=C1\C(=O)N(C)c2ccccc21`, the Potency result in assay [1], in assay [3], in [17], in assay [14], in assay [7] and in [9] was “inactive” each time. The Potency result in assay [15] and in [11] was “inactive” throughout. The Potency is 29.9 µM (active) in assay [2], 0.0532 µM (active) in [18] and 10 µM (active) in assay [8]. Also, the viability change in [11] is -4.33%. Further, the compound was classed as inactive in assay [12].
Turning to `CCCn1c(=O)c2[nH]c(-c3ccc(OCC(=O)NCCN)cc3)nc2n(CCC)c1=O`, the Potency entry in [1], in [2], in assay [3], in [17], in assay [14] and in assay [7] was “inactive” in each case. In addition, the Potency result in assay [8], in assay [9], in assay [11], in [13] and in assay [16] was “inactive” throughout. Besides, the result in assay [4], in assay [5], in [6] and in assay [12] was inactive. The activation in assay [10] was 0.688% (inactive). Besides, the viability change in assay [11] is 10.5%.
Regarding `CC1OC1P(=O)(O)O` (centres undefined), the Potency entry in assay [1], in assay [2], in [3], in assay [14], in [8] and in assay [9] was “inactive” each time. Besides, the Potency entry in assay [15] and in assay [11] was “inactive” throughout. Besides, the compound was called inactive in [4], in assay [19] and in [12]. In assay [11], the viability change came out at 11.8%.
Consider `CCCCCCCCCCCCCCCC(=O)NCC(COP(=O)([O-])OCC[N+](C)(C)C)OCC` (centres undefined), for which the Potency result in assay [1], in [2], in [3], in assay [17], in [18] and in assay [7] was “inactive” each time. Moreover, the Potency result in assay [11] and in [13] was “inactive” in each case. Besides, the call in assay [6] and in assay [12] was inactive. The Potency is 12.6 µM (active) in assay [14], 10 µM (active) in [8] and 18.3 µM (active) in assay [9]. In addition, the activation in [10] was 0.812% (inactive). Also, the viability change in [11] is 10.8%.

Source of the values: PubChem BioAssay (NCATS).
